# High-throughput results as filed in PubChem BioAssay.
# Sfp PPTase inh: qHTS Assay for Inhibitors of Bacillus subtilis Sfp phosphopantetheinyl transferase (PPTase); 4'-phosphopantetheinyl transferase ffp (Bacillus subtilis), Q9F4F7; Biochemical Sfp PPTase activity, qHTS; Potency, µM, usual class: inhibitors; actives 3.5% (n = 310,000); AID 1490, 2009;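 further: the enzyme is Sfp with the accession as filed and its product quenches rhodamine fluorescence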
#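 With Hepes-Na pH 7.6 buffer containing 10 mM MgCl2, Sfp (15 nM) modified BHQ-2-YbbR (12.5 uM) using rhodamine-CoA (5 uM). Two reads 30 minutes apart at 525/598 nm yielded each well's rate.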
# ELG1 repair inh: qHTS screen for small molecules that inhibit ELG1-dependent DNA repair in human embryonic kidney (HEK293T) cells expressing luciferase-tagged ELG1; HEK293T ELG1-luciferase reporter, luminescence, 16 h; DNA damage induced by 5-fluorouridine; Potency, µM (series often up to 46.1 µM), most hits filed as inhibitors; actives 2.3% (n = 330,000); further: nearly all actives have a fitted effect of over 55% in size
#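 Luminescence from the luciferase reporter, measured 30 min after ONE-Glo reagent at room temperature, was the read-out. Beforehand, 2,000 cells per well were exposed for 16 hr at 37 °C to 5-fluorouridine together with compound or vehicle.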
# Giardia killer: Small Molecules that selectively kill Giardia lamblia: qHTS; Giardia lamblia trophozoite viability; activity change, % at 7.66 µM, hits read low; actives 0.15% (n = 340,000); in the data active means activity change below about -80%; inconclusive means between about -30% and that limit;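 further: parasites exposed to compound for two days anaerobically before the ATP read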
#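 Trophozoite viability was measured as ATP-dependent luminescence, read 15-30 min after reagent addition. Before that, parasites at 100 cells/well were exposed to compounds for 48 h, anaerobically, at 37 deg C.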
# FBPA coupling cs: qHTS Assay for Inhibitors of Fructose-1,6-bisphosphate Aldolase from Giardia Lamblia: Coupling assay counterscreen | coupling enzyme system counterscreen, AmpLite Red fluorescence | activity change, negative = inhibition, % at 58.2 µM, hits read low | actives 0.67% (n = 290,000); in the data active means activity change below about -30%
#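 Compounds tested against the coupling enzymes alone at 57.5 uM final; readout was AmpLite Red fluorescence (525/598 nm) after 20 min at RT.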
# A number is an active result; - = inactive; ? = inconclusive; . = no result given; ! = not confirmed by another sample. An excerpt weighted towards active compounds, which were near 5.5% of everything screened. Unless noted, the call rests on the fitted dose curve; in most records, active means well fitted curve in the direction sought with a large enough effect; inconclusive means small, poorly fitted or top-dose-only effect, or another doubt; inactive means no such curve, though single readings can be large; an effect the other way counts as inactive or inconclusive.
SMILES,Sfp PPTase inh,ELG1 repair inh,Giardia killer,FBPA coupling cs
Cc1ccc(NC(=S)NC(=O)c2ccccc2)cc1NC(=S)NC(=O)c1ccccc1,25µM,?,-,-
Cc1ccc2nc(C)cc(C(=O)N3CCCC(N4CCN(c5ccccc5C)CC4)C3)c2c1 (configuration not stated),-,-,-,-
C[C@H](C(=O)O)c1cccc(Oc2ccccc2)c1,-,.,.,-
COC(=O)[C@H](Cc1ccccc1)NC(=O)O[C@@H]1C(=O)c2cc(OC)ccc2O[C@H]1c1ccc(OC)c(Br)c1,-,2.9µM,.,-
Cc1cc(NN)nc2ccc(Cl)cc12,11µM,-,-,-
CC(C)C1=Nc2cccc3cccc(c23)N1,35µM,-,-,-
Clc1cccc(-c2ccc(CNCc3ccccn3)o2)c1,79µM,-,-,-
CC(=O)Nc1ccc(NC(=O)CSc2ccc(-c3ccco3)nn2)cc1,45µM,-,-,-
COc1ccc(CC(=O)Nc2nc(-c3ccc(OC)c(OC)c3)cs2)cc1OC,-,18.3µM,-,-
COc1ccc(CCC(C)Nc2ccccc2F)cc1 (configuration not stated),-,-,-,-
COc1cccc(C2=NN(C(=O)c3ccco3)C(c3ccco3)C2)c1 (configuration not stated),50µM,-,-,.
CCCCCCCC(=O)NNC(=O)c1c(O)c2ccccc2[nH]c1=O,-,-,-,-
CSc1nsc(SC)c1NC(=O)OCC1CCCO1 (configuration not stated),56µM,-,-,-
NC[C@@H]1O[C@H](C23CC4CC(CC(C4)C2)C3)Cc2c1ccc(O)c2O,50.1µM!,-,-,-
COc1ccc(OC)c(/C=N/n2c(-c3n[nH]c4c3CCC4)n[nH]c2=S)c1,-,-,-,-
COc1ccc(CN(C)CC(=O)N(C)CC(=O)Nc2ccccc2Br)cc1F,.,-,-,.
CCOc1cc([N+](=O)[O-])cc2c1C(=O)Nc1ccccc1O2,-,7.3µM,-,-
N#Cc1cccc(-c2nc(NCc3cccs3)c3ccccc3n2)c1,-,.,.,-
COc1ccc2c(c1)c1ncn(Cc3ccc(F)cc3)c(=O)c1n2C,-,-,-,-
CC(=O)c1ccc2c3c(cc(C)c2c1)CCCC3,.,.,-,.
c1ccc(-c2nn3c(Cn4cnc5ccccc54)nnc3s2)cc1,10µM,-,-,-
CN(C)c1ccc(CC2C(=O)Nc3ccccc32)cc1 (configuration not stated),45µM,?,-,-39
Cc1cc(C(=O)N/N=C/c2cccc([N+](=O)[O-])c2)c2ccccc2n1,-,-,-,-
COC(=O)c1c(NC(=O)CSc2ncnc3ccccc23)sc(C)c1C,.,.,-,.
Cc1ccccc1CN1C(=O)c2ccccc2Sc2ccc(C(=O)NCCN3CCOCC3)cc21,-,-,-,-
SMILES,Sfp PPTase inh,ELG1 repair inh,Giardia killer,FBPA coupling cs
O=C(Nc1ncc(Cc2ccc(C(F)(F)F)cc2)s1)c1ccc(-c2cccc([N+](=O)[O-])c2)o1,-,20.6µM,-,-
O=C(Nc1ccc(Cl)cc1)c1cncs1,-,-,-,-
Cc1ccc(-c2onc3ccc(Cl)cc23)cc1,-,-,-,-
COc1ccc(-c2nc3c(c4c2C[C@H](c2ccccc2)OC4)CN(S(=O)(=O)c2ccc4c(c2)OCCN4C)CC3)c(C)c1,-,.,.,-
CCN1CCN(CCNC(=O)c2ccc(/C=C3/Sc4ccccc4N(Cc4ccccc4C)C3=O)cc2)CC1,40µM,?,-,-
C=CCn1cnc2c(c1=O)c1nc3ccccc3nc1n2-c1ccccc1,-,-,.,-
NS(=O)(=O)c1ccc(CCNc2ncnc3c2c(-c2ccccc2)cn3-c2ccc(F)cc2)cc1,-,16µM,-,-
Cc1ccc(S(=O)(=O)CNC(=S)c2ccc3ccccc3c2)cc1,56µM,-,-,-
CCCC(=O)Nc1ccc(NC(=O)c2ccccn2)cn1,-,?,-,-
Cc1cccc(-c2nsc(SCC(=O)Nc3cc(C)on3)n2)c1,-,?,-,-
C=C1c2c(Cl)ccc(O)c2C(O)=C2C(=O)[C@@]3(O)C(O)=C(C(N)=O)C(=O)[C@@H](N(C)C)[C@@H]3[C@@H](O)[C@H]12,-,.,.,-
S=C(Nc1ccccn1)NC1CCCC1,45µM,-,-,-
C/C=C/c1ccc(OCC(O)CNCCc2ccc(OC)cc2)c(OC)c1 (configuration not stated),79µM,-,-,-
CCCCCC/C=C1\CC(C(=O)OCC)Oc2ccccc21 (configuration not stated) (tested in a mixture with another compound),-,.,.,-
Fc1cccc(Nc2c3c(nc4ccccc24)CCC3)c1,-,-,-,-
Cc1ccc(C(=O)NC(=O)OCCn2c(C)cnc2[N+](=O)[O-])cc1,-,-,-88,-
COc1ccc(CCNC(=O)c2ccc3nc(-c4ccco4)c(-c4ccco4)nc3c2)cc1OC,10µM,?,-,-33.1
O=C1C(=O)C(c2cc(O)c(O)c(O)c2)Oc2cc(O)cc(O)c21 (configuration not stated),.,.,-,.
Cc1ccc(/C(O)=C2/C(=O)C(=O)N(CCN3CCOCC3)C2c2ccccn2)cc1 (configuration not stated),56µM,?,-,-
COc1ccc(CNc2ccnc(-c3ccc4c(c3)OCO4)n2)c(OC)c1,45µM,.,.,-
Cn1c(=O)c2c(nc(N3CCN(Cc4ccccc4)CC3)n2CCSc2ncccn2)n(C)c1=O,-,5.17µM,.,-
Cc1cccc(COc2ccccc2C(=O)OCC(=O)N(C)c2c(N)n(Cc3ccccc3)c(=O)[nH]c2=O)c1,-,21µM,-,.
CCOC(=O)c1c(NC(=O)OC)sc2c1CCC2,32µM,-,-,-
Cc1ccc(NC(=O)c2ccccc2-c2ccc(C(F)(F)F)cc2)cc1S(=O)(=O)N1CCOCC1,-,21µM,-,-
COc1ccc(S(=O)(=O)N2N=C(c3cccc(NS(C)(=O)=O)c3)CC2c2ccco2)cc1 (configuration not stated),-,-,-,.
SMILES,Sfp PPTase inh,ELG1 repair inh,Giardia killer,FBPA coupling cs
COc1ccc(CCN2C(=S)NC3CC2(C)Oc2ccc([N+](=O)[O-])cc23)cc1OC (configuration not stated),-,25.9µM,-,-
COc1ccc(C(=O)c2c(C)c3ccccc3n2CC(O)CNC(C)C)cc1 (configuration not stated),32µM,-,-,-
COc1ccc(-c2csc(NC(=O)Cc3ccccc3F)n2)cc1OC,-,16.4µM,-,-
CCOC(=O)[C@@H]1[C@H]2COc3ccc(Br)cc3[C@H]2N2C(=O)N(c3ccc(C(F)(F)F)cc3)C(=O)[C@]12C,.,-,-,.
O=C(C1CCC1)N1CCN(c2ccnc3cc(Cl)ccc23)CC1,-,-,-,-
O=C(NC1CCN(Cc2ccccc2)CC1)c1cn(-c2ccccc2)nc1-c1cccnc1,.,-,-,.
